Some test systems named below: T-47D breast; BT-549 breast; MDA-MB-435 melanoma; SW-620 colon; MCF7 breast; HCT-116 colon; KM12 colon; HCC-2998 colon.
Assay in all cases: NCI-60 one-dose screen, 48 h (100 = growth as untreated, 0 = no growth, -100 = all killed)
What all share (conditions): 10 µM unless noted

Structures are written as SMILES. The panel holds about 83,000 compounds, 20% with a hit somewhere; the sample as a whole holds those more often.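 Cell lines were cultured in 96-well plates, exposed to a single compound concentration, and assessed for percent growth 48 hours later.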 Values without a mark were called inactive. Activity calls are given as the source filed them. The calls were made as follows: active = growth percent below 10; inactive = the rest.

With `CC1=NN(c2ccc(S(=O)(=O)O)cc2Cl)C(=O)C1`, the growth in the assay with T-47D breast is 97.8%; in the assay with BT-549 breast it was 116%; with MDA-MB-435 melanoma it was 107%; with SW-620 colon it was 107%; with MCF7 breast, 94.4%; in the assay with HCT-116 colon it was 93%. Besides, in the assay on KM12 colon, the growth was 137%.
`CC(=O)Cc1nsc(NC(=O)c2ccoc2COc2ccccc2)n1`: the growth in the assay with T-47D breast was 105%; with BT-549 breast, 94%; in the assay on MDA-MB-435 melanoma it was 107%; in the assay with SW-620 colon it was 105%; with MCF7 breast, 98.2%; in the assay on HCT-116 colon, 98%. The growth with HCC-2998 colon was 103%; in the assay with KM12 colon, 100%.
For the compound `COc1ccc2c(c1)c1nc3cc(C)c(C)cc3nc1n2CCN(C)C`, the growth is 25.3% in the assay on T-47D breast; 56% in the assay on BT-549 breast; 18.1% with MDA-MB-435 melanoma; -66.1% (active) in the assay on SW-620 colon; -69.9% (active) in the assay with MCF7 breast; -70.1% (active) with HCT-116 colon. The growth with HCC-2998 colon was 20.5%; in the assay on KM12 colon, 18%.
Consider `Cc1c(C)c2c(c(C)c1NC(=O)CCCCCCC(=O)O)CCC(C)(CCCC(C)CCCC(C)CCCC(C)C)O2` (stereo not given), for which the growth in the assay on T-47D breast is 89.7%; in the assay on BT-549 breast, 60.3%; with MDA-MB-435 melanoma it was 95%; with SW-620 colon, 80.4%; in the assay with MCF7 breast, 43.5%; with HCT-116 colon, 22.7%. Besides, the growth with KM12 colon was 30.7%.
In the case of `CC(C)/C=C/CC[C@](C)(O)[C@H]1CC[C@]2(C)[C@@H]1CC[C@@H]1[C@@]3(C)C/C(=C/c4cccc(C(F)(F)F)c4)C(=O)C(C)(C)[C@@H]3CC[C@]12C`, the growth was 73.8% with T-47D breast; 95.9% with BT-549 breast; 99.3% with MDA-MB-435 melanoma; 93.3% in the assay on SW-620 colon; 82% with MCF7 breast; 76% with HCT-116 colon. In addition, the growth in the assay on KM12 colon is 99.8%.
In the case of `CC(=O)O[C@H]1CC[C@]2(C)[C@H]3CC=C4[C@@H]5[C@H](C)[C@@H](C)CC[C@]5(C(=O)NCCNCCNCCN)CC[C@@]4(C)[C@]3(C)CC[C@H]2C1(C)C`, the growth was 63.8% in the assay with T-47D breast; 93.7% in the assay with BT-549 breast; 83% with MDA-MB-435 melanoma; 87.3% in the assay with SW-620 colon; 58.1% in the assay on MCF7 breast; 62.3% in the assay on HCT-116 colon. The growth with HCC-2998 colon was 80%; in the assay with KM12 colon, 86.2%.
As to `CC1(C)C(=O)/C(=C\c2ccco2)C[C@]2(C)[C@H]3CC[C@@H]4[C@@H](C(=O)/C=C/c5ccco5)CC[C@@]4(C)[C@]3(C)CC[C@@H]12`, the growth in the assay on T-47D breast was 35%; in the assay with BT-549 breast, 95.7%; with MDA-MB-435 melanoma it was 4.33% (active); with SW-620 colon, 71.1%; in the assay with MCF7 breast, 62%; with HCT-116 colon, 61.8%. Moreover, in the assay on KM12 colon, the growth was 101%.
For `COc1ccc(-c2n/c(=C\c3c(O)[nH]c4ccc(OC)cc34)cc3c2=Nc2ccccc2-3)cc1`, the growth in the assay with T-47D breast is 93%; with BT-549 breast it was -20.1% (active); in the assay with MDA-MB-435 melanoma it was 3.6% (active); with SW-620 colon, 0.413% (active); in the assay on MCF7 breast, -22.7% (active); in the assay with HCT-116 colon, -72.6% (active). The growth in the assay on HCC-2998 colon is 22.7%; in the assay with KM12 colon it was 8.66% (active).
Take `COc1ccc2nc(-c3cc(-c4cc(OC)c(OC)c(OC)c4)n[nH]3)[nH]c2c1`: the growth with T-47D breast is -31.2% (active); in the assay with BT-549 breast, 3.56% (active); with MDA-MB-435 melanoma, -25.4% (active); with SW-620 colon, 21%; in the assay on MCF7 breast it was -6.38% (active); with HCT-116 colon, 12.7%. Besides, the growth is 49.6% in the assay on HCC-2998 colon and -30% (active) with KM12 colon.
Turning to `Cc1ccc(/C=C(\C#N)c2cc3ccccc3n2C)cc1`, the growth was 54.9% in the assay with T-47D breast; 0.46% (active) in the assay with BT-549 breast; -1.88% (active) in the assay with MDA-MB-435 melanoma; 31.8% in the assay on SW-620 colon; 18.4% in the assay with MCF7 breast; 16.2% with HCT-116 colon. In addition, the growth in the assay on HCC-2998 colon was 17.4%; in the assay on KM12 colon, 22.3%.
Turning to `Cn1cc(-c2csc(-c3cn(CCCN4CCCCC4)c4ccccc34)n2)c2cccnc21`, the growth with T-47D breast was 92.5%; in the assay with BT-549 breast, 72.7%; in the assay with MDA-MB-435 melanoma, -87.7% (active); in the assay on SW-620 colon, -65.3% (active); in the assay with MCF7 breast it was -77.2% (active); with HCT-116 colon, -95% (active). For the same compound, the values for the growth in the assay on HCC-2998 colon and with KM12 colon were 99% and -62.8% (active), respectively.
As to `CCCCCCCC(=O)SCC/C=C/[C@@H]1CC(=O)NCc2cccc(n2)CN(Cc2ccc3ccccc3c2)CC(=O)N[C@@H](C(C)C)C(=O)O1`, the growth in the assay on T-47D breast is 44.5%; in the assay on BT-549 breast it was 88.1%; in the assay on MDA-MB-435 melanoma, 37.4%; in the assay with SW-620 colon it was 76.8%; with MCF7 breast, 26.5%; in the assay with HCT-116 colon it was 5.36% (active). In addition, the values for the growth in the assay on HCC-2998 colon and with KM12 colon were 49.5% and 38.8%, respectively.
In the case of `CC(C)c1cc(C(=O)O)c(O)c(C(C)C)c1.CC(C)c1cc(C(=O)O)c(O)c(C(C)C)c1.[Mn]`, the growth with T-47D breast is 82%; in the assay on BT-549 breast, 91.2%; with MDA-MB-435 melanoma, 108%; with SW-620 colon, 106%; with MCF7 breast, 104%; in the assay on HCT-116 colon, 103%. For the same compound, the growth with HCC-2998 colon is 134%; in the assay on KM12 colon, 98.1%.
Turning to `COC(=O)CNc1nc(N(C)O)nc(N(C)O)n1`, the growth with T-47D breast is 64.8%; in the assay with BT-549 breast it was 66.9%; in the assay on MDA-MB-435 melanoma, 65.7%; with SW-620 colon, 42.8%; in the assay on MCF7 breast it was 30.7%; with HCT-116 colon it was 13.8%. The growth in the assay on HCC-2998 colon was 23.4%; in the assay on KM12 colon, 45.2%.
On to `COc1ccc(-c2nc(Nc3ccc(-c4nc5ccccc5[nH]4)cc3)nc(N3CCOCC3)n2)cc1`, for which the growth in the assay with T-47D breast is 16.1%; in the assay on BT-549 breast, 5.16% (active); with MDA-MB-435 melanoma, -38% (active); in the assay on SW-620 colon it was 3.57% (active); in the assay with MCF7 breast, -44.3% (active); in the assay on HCT-116 colon, 4.8% (active). Also, the growth with KM12 colon was 12.4%.

For the origin of these results see PubChem BioAssay (NCI).
